# Measured values published in PubChem BioAssay AID493192 (National Center for Advancing Translational Sciences (NCATS), 2011).
# Results filed as inconclusive are left out. Active and inactive are the calls of the source. Calls come from the whole dose curve; as a rule, active = well fitted activation curve with a large enough effect; inconclusive = small, poorly fitted or top-dose-only effect; inactive = no such curve, though single readings can be large or run the other way.
# Assay: qHTS Assay for Identifying a Potential Treatment of Ataxia-Telangiectasia: Hit Validation;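 note: phospho-KAP1 level by AlphaLISA as a proxy for ATM-like kinase activity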; for activity change, positive = activation: 0% is about no effect
# Conditions: Ataxia-telangiectasia cell-based hit validation qHTS, in ATM-null A-T patient fibroblasts; series mostly up to 76.9 µM; activity change, positive = activation: at the top concentration
# How it was run: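 KAP-1 phosphorylation was read by AlphaLISA as a measure of ATM-like activity in ATM-null F2112 fibroblasts. Compounds spanned up to 76.7 uM final, with 60 min exposure at 37C and a 6 hr detection incubation at 25C.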
# Potency is the fitted concentration of half-maximal effect.
SMILES,Potency,"activity change, positive = activation"
Cc1oc2c(c(C)cc3oc(=O)c(CC(=O)NCC(=O)NCC(=O)O)c(C)c32)c1C,32.8 µM (active),
CCS(=O)(=O)c1ccc(C(=O)Nc2ccccc2)c(Cl)c1Cl,29.2 µM (active),
OC(CN1CCCCC1)Cn1c2ccc(Cl)cc2c2cc(Cl)ccc21 (configuration not stated),,-5.56% (inactive)
CCN(CC)c1ccc2c(Cl)c(Br)c(=O)oc2c1,36.8 µM (active),
CC(=O)Nc1ccc(S(=O)(=O)NCC2(N3CCOCC3)CCCCC2)cc1,,0.803% (inactive)
CCOC(=O)c1[nH]c(COC(=O)c2ccccc2NC(=O)c2ccco2)c(C(=O)OCC)c1C,,8.68% (inactive)
O=C(O)CCCN1C(=O)/C(=C/C=C/c2ccco2)SC1=S,,-9.72% (inactive)
COC(=O)c1ccncc1C(=O)Nc1ccc(Oc2ncc(C(F)(F)F)cc2Cl)cc1,,-2.08% (inactive)
O=C(C(c1ccccc1)c1ccccc1)N1CC[C@@]2(O)CCCC[C@H]2C1,,4.02% (inactive)
Cc1ccc(-c2noc(CCC(=O)NC3CCN(Cc4ccccc4)CC3)n2)cc1,,-14.2% (inactive)
CCOC(=O)c1c(CSc2ccsc2)n(C)c2cc(Br)c(O)c(CN(C)C)c12,46.3 µM (active),
CCOC(=O)NC(C(Cl)(Cl)Cl)S(=O)(=O)c1ccccc1 (configuration not stated),41.2 µM (active),
CCC(C)N1C(=S)SC(C)(C)C1N(O)C(=O)NC1CCCCC1 (configuration not stated),,-7.23% (inactive)
COc1ccc(-c2csc(-c3ccc(O)cc3)n2)cc1,,10.1% (inactive)
COc1ccc(/C=N/Nc2nc(=O)[nH]nc2C)cc1OC,,0% (inactive)
CC(=O)Nc1ccc(NC2=C(Cl)C(=O)c3ccccc3C2=O)cc1,,3.61% (inactive)
CN(CCc1ccccn1)C(=O)c1cc(COc2ccc(F)cc2F)on1,,-13.6% (inactive)
